This note sets out measurements from PubChem BioAssay (NCATS).

Values without a mark were called inactive. Results filed as inconclusive are left out. The source made the active and inactive calls. Unless noted, calls follow the shape of the dose curve; as a rule, active = well fitted curve in the direction sought with a large enough effect; inconclusive = small, poorly fitted or top-dose-only effect, or another doubt; inactive = no such curve, though single readings can be large; an effect the other way counts as inactive or inconclusive.

For experiment [1], the target named is Lysosomal acid glucosylceramidase (Homo sapiens) (UniProt P04062). Description: Glucocerebrosidase-p2 (AID 348; in the data active = potency below about 10 µM; also: potency is read from the fitted curve at half-maximal effect). Conditions: purified GBA, blue fluorogenic substrate, 40 min. Put shortly: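 Normal human glucocerebrosidase (0.2 nM) with blue fluorogenic substrate (80 uM final) in citrate/phosphate pH 5.9 with 10mM sodium taurocholate, 0.01% tween-20; 40 min RT, NaOH/glycine stop; fluorescence Ex 365/Em 440; AC50 from a titration from 0.6 nM upwards.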

The nature of experiment [2]: AP1 Signaling Pathway (AID 357; active = well fitted curve in either direction with a large enough effect, not every such curve was filed as active; also: % is scaled to controls: 0 for no effect and ±100 for the full control effect). Conditions: ME-180 AP-1-bla reporter, EGF-induced, beta-lactamase ratio, 5 h; at 7.69 µM (top of the series) unless noted. An outline of the steps: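 Cells are seeded overnight, exposed to compound titrations and an EC50 level of EGF for 5 hours at 37 °C, then loaded with CCF4 dye for 2.5 hours. Beta-lactamase activity under the AP-1 element is read as a blue/green ratio.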

Experiment [3] has as its target Cytochrome P450 1A2 (Homo sapiens) (UniProt P05177). Briefly: p450-cyp1a2 (AID 410; calls by dose curve; also: potency is read from the fitted curve at half-maximal effect). The settings on record: recombinant CYP1A2, luciferin-ME demethylation, luminescence; series mostly up to 57 µM. An outline of the steps: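 O-Demethylation of luciferin 6' methyl ether by human CYP1A2 is monitored as luciferase luminescence. Substrate sits at Km (100uM); enzyme is 20nM. Values are scaled to 57 uM furafylline as maximal inhibition.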

Experiment [4] has as its target Glucocorticoid receptor (Homo sapiens) (UniProt P04150). Description: GR-GFP Redistribution (AID 450;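 active = compounds whose dose series gives a full or clear partial fitted curve of increased nuclear translocation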; also: potency is read from the fitted curve at half-maximal effect). Conditions: U2OS GR-GFP nuclear translocation, laser cytometry, 2 h.
Experiment [5] shares this target. Briefly: GR-EFC Redistribution (AID 451; calls by dose curve; also: potency is read from the fitted curve at half-maximal effect). The settings on record: CHO-K1 GR-EFC translocation, beta-gal luminescence, 2 h. An outline of the steps: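 Translocation of GR-ED fusion to nuclear EA restores b-gal, read by luminescence after 1 h room-temperature detection. Engineered CHO-K1 biosensor cells, 1,000/well, exposed 2 h at 37 C to titrations up to 46 uM final.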

Experiment [6] has as its target Mitogen-activated protein kinase 10 (Mus musculus) (UniProt Q61831). Briefly: JNK3 AlphaScreen Assay (AID 530; active = well fitted curve in either direction with a large enough effect, not every such curve was filed as active;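 also: kinase came from lysate of stimulated human HepG2 cells; signal reports phosphorylation of biotinylated GST-cJun 1-79 at Ser73 with 10 µM ATP; % is scaled to controls: 0 for no effect and ±100 for the full control effect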). The settings on record: JNK3 lysate, c-Jun phosphorylation; series mostly up to 57.1 µM. An outline of the steps:
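qHTS titrations with 15 min compound pre-incubation before adding ATP (10 uM final). Read-out: AlphaScreen of Ser73-phosphorylated biotin-GST-cJun using HepG2 lysate JNK3 activated by IL-1β and TNFα.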
Background: Bead proximity is the source of the signal in Alpha formats.

The target of experiment [7] is 3',5'-cyclic-AMP phosphodiesterase 4B (Homo sapiens) (UniProt Q07343). Briefly: qHTS Assay for Inhibitors of PDE-IV (AID 607; active = well fitted activation curve with a large enough effect in the main read-out, with a control signal flat, not every such curve was filed as active; also: % of control where 0% means no effect). The settings on record: HEK293 ACTOne CNG channel cells, membrane potential fluorescence; series mostly up to 22.9 µM. An outline of the steps:
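The readout is membrane depolarisation from a cAMP-sensing CNG channel, detected with a potential dye at ex 535/em 590. Cells were HEK293-derived (endogenous PDE-IV) at 1000 cells/well, titrated up to 22.9 uM final.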
Background: Quantitative high-throughput screening tests each substance at several concentrations.

Experiment [8] concerns the target Dual specificity protein kinase CLK4 (Homo sapiens) (UniProt Q9HAZ1). Description: qHTS Assay for Inhibitors of CDC-like Kinase 4 (Kinase-Glo Assay) (AID 1770). Also: nearly all actives have a fitted effect of over 65% in size. Also: potency is read from the fitted curve at half-maximal effect. Conditions: recombinant Clk4, Kinase-Glo ATP depletion luminescence; series mostly up to 66.7 µM. Put shortly:
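Readout: Kinase-Glo luminescence from ATP left after a 4.5 h room-temperature reaction of 25 nM Clk4 with 100 uM RS peptide and 1 uM ATP (final). Buffer: 25 mM Tris pH 7.5, 10 mM MgCl2.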

Experiment [9] shares this target. Briefly: qHTS Assay for Inhibitors of CDC-like Kinase 4 (ADP-Glo Assay) (AID 1771). Also: nearly all actives have a fitted effect of over 70% in size. Also: potency is read from the fitted curve at half-maximal effect. The settings on record: recombinant CLK4, ADP-Glo luminescence; series mostly up to 80 µM. An outline of the steps: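 Compounds are pin-transferred onto substrate mix (100 uM RS peptide, 1 uM ATP), then 25 nM Clk4 is added. After 1 hr at room temperature, ADP-Glo reagent runs 45 min, detection reagent 30 min, then luminescence is read.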

For experiment [10] the target is unchanged. Description: qHTS Assay for Inhibitors of CDC-like Kinase 4 (ADP-FP Assay) (AID 1795). Also: nearly all actives have a fitted effect of over 60% in size. Also: potency is read from the fitted curve at half-maximal effect. The settings on record: Transcreener ADP fluorescence polarization; series mostly up to 50 µM. An outline of the steps:
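FP readout: Orange Transcreener ADP2 tracer (4 nM) plus ADP antibody, read after 30 min at room temperature. Kinase step: 6.25 nM Clk4, 100 uM RS peptide, 1 uM ATP, pH 7.5, 1 h.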

In experiment [11] the target is Ubiquitin carboxyl-terminal hydrolase 1 (Homo sapiens) (UniProt O94782). Briefly: Inhibitors of USP1/UAF1: Pilot qHTS (AID 504865).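 Also: rhodamine fluorescence freed from ubiquitin-rhodamine substrate followed over time; top concentration of the series differs between compounds; % is scaled to controls: 0 for no effect and ±100 for the full control effect; nearly all actives have a fitted effect of over 35% in size.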 The settings on record: purified USP1/UAF1, Ub-rhodamine cleavage fluorescence; series mostly up to 54.9 µM. An outline of the steps:
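1nM USP1/UAF1 + cpd, 15 min RT; start w/ Ub-Rho 150nM final; kinetic FL 480/540 nm, 6 reads q60 s. Buffer 50mM HEPES pH 7.8, 0.5mM EDTA, 1mM TCEP, 0.01% Tween-20, 0.1 mg/ml BSA.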

Experiment [12] is described as follows: Primary qHTS for small molecule stabilizers of the endoplasmic reticulum resident proteome: Secreted ER Calcium Modulated Protein (SERCaMP) assay (AID 1508630). Also: % is scaled to controls: 0 for no effect and ±100 for the full control effect. The settings on record: SH-SY5Y GLuc-SERCaMP (Gaussia luciferase released on ER calcium loss) secretion, thapsigargin, luminescence; series mostly up to 38.4 µM. Put shortly: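 The SH-SY5Y reporter protocol was run at 3 concentrations up to 38.3 uM (primary) or 11 concentrations (follow-up): 16 h compound, 100 nM thapsigargin for 4 h, then extracellular luciferase luminescence.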

The nature of experiment [13]: NFAT Signaling Pathway (AID 444; active = well fitted curve in either direction with a large enough effect, not every such curve was filed as active;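 also: carbachol stimulus at about its EC50 of 1 µM final; % is scaled to controls: 0 for no effect and ±100 for the full control effect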). The settings on record: Jurkat NFAT-bla M1, carbachol, beta-lactamase ratio, 5 h; at 7.69 µM (top of the series) unless noted. Put shortly:
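Read-out: CCF4 FRET ratio (460 nm/530 nm) after 1 h RT dye loading, used for %activity and AC50 from titration series. Cells: Jurkat NFAT-β-lactamase/M1 line, treated with compound plus 1 uM carbachol for 5 h, 37 °C.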

A short description of experiment [14]: Stat Signaling Pathway (AID 446; active = well fitted curve in either direction with a large enough effect, not every such curve was filed as active). Conditions: ME-180 (cervical carcinoma) SIE beta-lactamase reporter, IL-6 stimulated, 5 h; at 7.69 µM (top of the series) unless noted. An outline of the steps: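 Emission at 460 and 530 nm (excitation 405 nm) reports SIE-controlled beta-lactamase in ME-180 cells. Cells received compound with 40 pM IL-6 for 5 hrs at 37 C; data scaled between 300 pM IL-6 and 125 nM JAK-inhibitor controls.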

For experiment [15], the target named is Cytochrome P450 3A4 (Homo sapiens) (UniProt P08684). Description: qHTS Assay for Inhibitors and Substrates of Cytochrome P450 3A4 (AID 884). Also: potency is read from the fitted curve at half-maximal effect; nearly all actives have a fitted effect of over 50% in size. The settings on record: recombinant CYP3A4, Luciferin-PPXE luminescence; series mostly up to 57.1 µM. Put shortly: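 Luminescent readout of luciferin produced by CYP3A4 (20 nM) dealkylation of Luciferin-PPXE, 25 uM (its KM). NADPH-driven reaction ran 60 min at RT after 10 min compound preincubation; data scaled to 57 uM ketoconazole as 100% inhibition.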

For experiment [16] the target is unchanged. Briefly: qHTS Assay for Activators of Cytochrome P450 3A4 (AID 885). Also: nearly all actives have a fitted effect of over 65% in size. Conditions: recombinant CYP3A4, Luciferin-PPXE luminescence, 60 min; series mostly up to 57.1 µM. Put shortly: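 Activators are scored by enhanced luminescence from CYP3A4 conversion of luciferin-PPXE (25uM, equal to KM) to luciferin, after 60 min at RT with an NADPH-regenerating system.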

For experiment [17], the target named is Cytochrome P450 2D6 (Homo sapiens) (UniProt P10635). Briefly: qHTS Assay for Inhibitors and Substrates of Cytochrome P450 2D6 (AID 891). Also: potency is read from the fitted curve at half-maximal effect; nearly all actives have a fitted effect of over 60% in size. Conditions: recombinant CYP2D6, luciferin-ME EGE luminescence; series mostly up to 57.1 µM. Put shortly:
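Luminescent read-out of luciferin formed by 5 nM human CYP2D6 demethylating 30 uM Luciferin-ME EGE (Km level) over 60 min at room temperature after NADPH regeneration addition. Data normalized to full inhibition by 1.43 uM quinidine.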

Chain of Dual specificity protein kinase CLK4 (Homo sapiens) (Q9HAZ1 whole entry, looked up): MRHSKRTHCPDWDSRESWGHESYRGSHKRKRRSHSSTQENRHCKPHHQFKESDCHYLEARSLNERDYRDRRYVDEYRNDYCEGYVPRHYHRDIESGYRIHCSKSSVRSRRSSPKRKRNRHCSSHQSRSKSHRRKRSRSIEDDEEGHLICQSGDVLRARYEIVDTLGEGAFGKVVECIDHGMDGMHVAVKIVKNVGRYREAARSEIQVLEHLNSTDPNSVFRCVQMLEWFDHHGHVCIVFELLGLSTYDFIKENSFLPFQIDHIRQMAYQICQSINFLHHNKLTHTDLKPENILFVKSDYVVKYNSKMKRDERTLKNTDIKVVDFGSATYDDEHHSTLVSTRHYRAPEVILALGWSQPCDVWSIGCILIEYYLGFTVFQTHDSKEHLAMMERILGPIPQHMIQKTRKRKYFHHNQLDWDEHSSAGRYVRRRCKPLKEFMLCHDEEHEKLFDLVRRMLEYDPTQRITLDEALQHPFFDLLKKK
Chain of Ubiquitin carboxyl-terminal hydrolase 1 (Homo sapiens) (O94782 whole entry, looked up): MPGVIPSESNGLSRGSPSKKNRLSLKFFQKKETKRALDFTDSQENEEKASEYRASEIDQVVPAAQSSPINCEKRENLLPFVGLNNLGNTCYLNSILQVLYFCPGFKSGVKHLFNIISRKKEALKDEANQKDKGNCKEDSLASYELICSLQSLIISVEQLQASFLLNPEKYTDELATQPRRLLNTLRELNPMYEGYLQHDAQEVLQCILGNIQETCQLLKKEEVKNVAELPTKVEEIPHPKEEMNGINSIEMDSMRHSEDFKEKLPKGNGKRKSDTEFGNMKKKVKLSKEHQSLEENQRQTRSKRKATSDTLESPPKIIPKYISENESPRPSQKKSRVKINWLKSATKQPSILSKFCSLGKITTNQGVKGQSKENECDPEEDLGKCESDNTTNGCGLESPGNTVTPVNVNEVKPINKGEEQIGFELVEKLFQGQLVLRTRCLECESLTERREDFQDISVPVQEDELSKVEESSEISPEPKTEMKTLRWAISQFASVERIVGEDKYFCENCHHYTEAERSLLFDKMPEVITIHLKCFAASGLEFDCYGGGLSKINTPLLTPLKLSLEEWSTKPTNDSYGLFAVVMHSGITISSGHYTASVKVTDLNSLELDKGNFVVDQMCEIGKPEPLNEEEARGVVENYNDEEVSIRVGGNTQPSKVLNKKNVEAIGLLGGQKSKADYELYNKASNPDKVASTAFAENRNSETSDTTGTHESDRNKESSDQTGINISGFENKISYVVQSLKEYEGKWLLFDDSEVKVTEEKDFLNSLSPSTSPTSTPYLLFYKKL
Chain of 3',5'-cyclic-AMP phosphodiesterase 4B (Homo sapiens) (Q07343 whole entry, looked up): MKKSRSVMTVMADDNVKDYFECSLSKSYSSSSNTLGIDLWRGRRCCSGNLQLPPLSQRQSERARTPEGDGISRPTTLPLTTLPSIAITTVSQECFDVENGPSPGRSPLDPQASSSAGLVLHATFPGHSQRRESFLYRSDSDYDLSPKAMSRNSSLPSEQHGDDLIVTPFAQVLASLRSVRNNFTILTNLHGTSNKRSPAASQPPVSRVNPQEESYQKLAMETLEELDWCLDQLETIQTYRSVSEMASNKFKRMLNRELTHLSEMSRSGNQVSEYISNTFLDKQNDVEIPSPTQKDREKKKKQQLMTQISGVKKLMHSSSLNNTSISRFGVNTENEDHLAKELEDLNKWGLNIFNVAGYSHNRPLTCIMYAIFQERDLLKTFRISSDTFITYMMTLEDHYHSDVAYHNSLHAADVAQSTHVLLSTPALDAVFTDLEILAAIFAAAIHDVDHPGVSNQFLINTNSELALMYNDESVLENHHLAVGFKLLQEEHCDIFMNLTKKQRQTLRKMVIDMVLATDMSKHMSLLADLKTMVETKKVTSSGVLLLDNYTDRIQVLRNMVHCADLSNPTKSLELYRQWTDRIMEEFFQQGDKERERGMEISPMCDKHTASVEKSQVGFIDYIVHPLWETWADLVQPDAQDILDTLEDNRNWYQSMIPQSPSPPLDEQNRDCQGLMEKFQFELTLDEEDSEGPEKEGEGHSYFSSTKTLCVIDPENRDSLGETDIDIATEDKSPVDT
Chain of Glucocorticoid receptor (Homo sapiens) (P04150 whole entry, looked up, the tested form may be a part): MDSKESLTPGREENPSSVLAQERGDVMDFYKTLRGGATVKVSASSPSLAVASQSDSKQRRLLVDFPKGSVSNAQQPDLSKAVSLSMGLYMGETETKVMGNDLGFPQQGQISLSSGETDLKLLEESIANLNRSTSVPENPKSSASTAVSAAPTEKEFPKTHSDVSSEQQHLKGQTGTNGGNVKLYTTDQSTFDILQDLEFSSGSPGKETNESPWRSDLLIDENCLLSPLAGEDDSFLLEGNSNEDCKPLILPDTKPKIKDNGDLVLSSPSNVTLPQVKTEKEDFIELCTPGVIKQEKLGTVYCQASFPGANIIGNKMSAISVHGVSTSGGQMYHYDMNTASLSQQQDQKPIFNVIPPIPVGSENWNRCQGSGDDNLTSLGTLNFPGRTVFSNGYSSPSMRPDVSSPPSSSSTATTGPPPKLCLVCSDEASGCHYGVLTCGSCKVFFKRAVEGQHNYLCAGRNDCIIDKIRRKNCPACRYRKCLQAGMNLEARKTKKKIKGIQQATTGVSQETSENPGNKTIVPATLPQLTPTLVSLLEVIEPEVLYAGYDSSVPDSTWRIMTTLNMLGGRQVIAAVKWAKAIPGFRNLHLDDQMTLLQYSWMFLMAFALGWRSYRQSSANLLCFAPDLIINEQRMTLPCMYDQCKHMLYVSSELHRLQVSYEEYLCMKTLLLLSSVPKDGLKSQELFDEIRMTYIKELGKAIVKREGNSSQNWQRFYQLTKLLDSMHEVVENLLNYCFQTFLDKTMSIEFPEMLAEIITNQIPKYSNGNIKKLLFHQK
Chain of Lysosomal acid glucosylceramidase (Homo sapiens) (P04062 whole entry, looked up): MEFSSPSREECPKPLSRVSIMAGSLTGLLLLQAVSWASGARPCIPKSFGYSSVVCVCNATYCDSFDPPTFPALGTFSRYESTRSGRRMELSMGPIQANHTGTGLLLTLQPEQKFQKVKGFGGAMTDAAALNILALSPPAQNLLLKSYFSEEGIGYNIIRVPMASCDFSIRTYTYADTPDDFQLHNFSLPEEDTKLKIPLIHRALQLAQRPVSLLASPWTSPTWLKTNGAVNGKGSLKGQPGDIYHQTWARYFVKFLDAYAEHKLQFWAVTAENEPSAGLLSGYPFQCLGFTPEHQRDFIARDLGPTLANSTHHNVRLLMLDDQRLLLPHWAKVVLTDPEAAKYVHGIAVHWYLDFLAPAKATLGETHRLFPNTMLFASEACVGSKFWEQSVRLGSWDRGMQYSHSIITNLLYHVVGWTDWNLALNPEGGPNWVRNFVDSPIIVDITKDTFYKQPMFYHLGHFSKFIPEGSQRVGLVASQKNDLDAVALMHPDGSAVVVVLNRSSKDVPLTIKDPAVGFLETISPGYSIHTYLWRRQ
Chain of Cytochrome P450 1A2 (Homo sapiens) (P05177 whole entry, looked up): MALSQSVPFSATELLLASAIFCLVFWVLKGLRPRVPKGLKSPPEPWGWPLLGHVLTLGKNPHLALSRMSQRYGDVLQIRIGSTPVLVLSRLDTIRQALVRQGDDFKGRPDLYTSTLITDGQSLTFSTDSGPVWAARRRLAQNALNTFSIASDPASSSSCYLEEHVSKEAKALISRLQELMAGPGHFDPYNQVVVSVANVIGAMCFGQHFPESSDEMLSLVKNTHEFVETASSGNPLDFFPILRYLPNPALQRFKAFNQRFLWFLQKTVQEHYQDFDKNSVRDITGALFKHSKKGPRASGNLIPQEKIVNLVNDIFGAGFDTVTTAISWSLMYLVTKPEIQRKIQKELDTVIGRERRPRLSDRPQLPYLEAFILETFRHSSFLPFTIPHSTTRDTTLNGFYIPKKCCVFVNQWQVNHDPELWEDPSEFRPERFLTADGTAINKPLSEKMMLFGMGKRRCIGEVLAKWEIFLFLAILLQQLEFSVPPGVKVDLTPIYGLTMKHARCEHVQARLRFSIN
Chain of Cytochrome P450 3A4 (Homo sapiens) (P08684 whole entry, looked up): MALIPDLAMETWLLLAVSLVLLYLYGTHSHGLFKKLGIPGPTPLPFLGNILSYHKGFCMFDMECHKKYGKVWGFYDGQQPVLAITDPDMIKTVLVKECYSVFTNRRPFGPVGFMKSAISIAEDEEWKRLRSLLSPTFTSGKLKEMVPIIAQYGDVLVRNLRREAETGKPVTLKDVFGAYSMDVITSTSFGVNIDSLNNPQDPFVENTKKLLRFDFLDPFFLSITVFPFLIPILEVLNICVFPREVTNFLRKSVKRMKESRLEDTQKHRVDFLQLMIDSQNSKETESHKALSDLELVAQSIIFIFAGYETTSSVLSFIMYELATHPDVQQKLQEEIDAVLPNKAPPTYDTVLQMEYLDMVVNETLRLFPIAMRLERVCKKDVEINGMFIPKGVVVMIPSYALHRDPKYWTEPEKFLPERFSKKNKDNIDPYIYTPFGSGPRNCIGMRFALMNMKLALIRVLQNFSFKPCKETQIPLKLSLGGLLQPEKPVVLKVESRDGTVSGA
Chain of Cytochrome P450 2D6 (Homo sapiens) (P10635 whole entry, looked up): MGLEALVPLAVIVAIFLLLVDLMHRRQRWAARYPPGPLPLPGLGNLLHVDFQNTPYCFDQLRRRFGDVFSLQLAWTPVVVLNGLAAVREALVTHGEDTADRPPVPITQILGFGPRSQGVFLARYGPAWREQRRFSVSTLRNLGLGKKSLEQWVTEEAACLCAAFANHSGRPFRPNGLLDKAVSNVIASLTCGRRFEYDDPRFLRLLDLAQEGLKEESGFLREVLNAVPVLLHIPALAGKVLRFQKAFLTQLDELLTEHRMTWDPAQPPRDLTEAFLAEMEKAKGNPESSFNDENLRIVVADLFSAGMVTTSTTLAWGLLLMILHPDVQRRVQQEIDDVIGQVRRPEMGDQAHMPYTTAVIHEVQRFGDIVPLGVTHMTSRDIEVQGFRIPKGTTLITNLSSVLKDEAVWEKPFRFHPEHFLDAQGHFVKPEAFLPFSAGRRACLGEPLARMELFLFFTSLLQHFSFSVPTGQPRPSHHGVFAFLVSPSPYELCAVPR

On to `N#CCCn1c(=O)c(-c2ccccc2)nc2cnc(N3CCOCC3)nc21`, for which the Potency in experiment [1] is over 11.4 µM; in [3], 10 µM (active); in [4], over 9.22 µM; in experiment [5] it was over 46 µM. Moreover, the activity change, negative = inhibition in [2] was 20.5%. The Potency result in experiment [6], in [7], in experiment [8], in experiment [9], in experiment [10] and in experiment [11] was “inactive” each time. For the same molecule, the outcome in experiment [12] was inactive.

Regarding `CN(Cc1ccco1)c1cc(-c2ccccc2C(F)(F)F)ncn1`, the results for the Potency in experiment [1], in experiment [4] and in [5] were over 11.4 µM, over 46 µM and over 46 µM, respectively. In addition, the activity change, negative = inhibition was 9.11% in [2] and -16.3% in [13]. The activity, negative = inhibition in [14] was 3.49%. The Potency result in [6], in experiment [7], in experiment [8], in [9], in experiment [10] and in experiment [11] was “inactive” throughout. Further, in experiment [12], the result was inactive.

Turning to `c1cncc(-c2nc(NCc3cccs3)c3ccccc3n2)c1`, the Potency in experiment [1] is over 11.4 µM; in experiment [3], 0.316 µM (active); in experiment [4] it was over 46 µM; in experiment [5], over 46 µM; in experiment [15], 2 µM (active); in [17], 6.31 µM (active). Besides, the results for the Potency in experiment [8], in experiment [9] and in experiment [10] were 1.58 µM (active), 1.26 µM (active) and 2 µM (active), respectively. In addition, the activity change, negative = inhibition in experiment [2] was -18.5%. The activity, negative = inhibition in experiment [14] is 1.18%. The Potency entry in experiment [6], in [16] and in experiment [11] was “inactive” throughout. For the same molecule, in experiment [12], the outcome was inactive.

As to `COc1ccc(Oc2ncc3nc(-c4cccc(C#N)c4)c(=O)n(C)c3n2)cc1`, the Potency was over 11.4 µM in [1], over 9.22 µM in [4] and over 46 µM in experiment [5]. The activity change, negative = inhibition is -0.821% in experiment [2] and -9.84% in experiment [13]. In addition, the activity, negative = inhibition in experiment [14] is -2.78%. Also, the Potency result in [6], in experiment [7], in experiment [8], in experiment [9], in [10] and in [11] was “inactive” throughout. Moreover, the outcome in [12] was inactive.

Regarding `O=c1c(-c2ccc(F)cc2)nc2cncnc2n1Cc1ccccc1`, the Potency in [1] was over 11.4 µM; in [4] it was over 9.22 µM; in [5], over 46 µM. In addition, the results for the activity change, negative = inhibition in experiment [2] and in experiment [13] were -5.88% and -16.1%, respectively. In addition, the activity, negative = inhibition in experiment [14] is 9.13%. In addition, the Potency result in experiment [6], in experiment [8], in experiment [9], in experiment [10] and in experiment [11] was “inactive” each time. In addition, the outcome in [12] was inactive.

Turning to `COc1ncc2nc(-c3ccc(F)cc3)c(=O)n(Cc3cccs3)c2n1`, the Potency in experiment [1] is over 11.4 µM; in experiment [4] it was over 9.22 µM; in experiment [5], over 46 µM. Also, the activity change, negative = inhibition was -5.24% in experiment [2] and -1.45% in experiment [13]. Also, the activity, negative = inhibition in [14] is -28.5%. For the same molecule, the Potency result in experiment [6], in experiment [7], in experiment [8], in [9], in [10] and in experiment [11] was “inactive” in each case. Further, the outcome in [12] was inactive.

`Cc1nc2cncnc2n(Cc2ccccc2Cl)c1=O`: the Potency is over 11.4 µM in experiment [1], over 9.22 µM in experiment [4] and over 46 µM in [5]. Moreover, the values for the activity change, negative = inhibition in [2] and in experiment [13] were -18% and -1.6%, respectively. Further, the activity, negative = inhibition in [14] is -18.9%. The Potency result in [6], in experiment [8], in [9], in experiment [10] and in experiment [11] was “inactive” throughout. For the same molecule, in [12], the result was inactive.
